19 molecules from PubChem BioAssay (EPA / NIEHS) can be followed below.

Test [1] in a line: TOX21_p53_BLA_p2_viability: Viability Assessment in the Tox21 HCT-116 p53 Agonism Beta-lactamase Assay, Phase 2 (AID 2283591).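 Further: compound exposure lasted 16 h at 37 °C; actives lower the ATP signal meaning cytotoxicity.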 In outline: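 HCT-116 p53-bla cells (4000/well) rested 5 h at 37C, then received compounds in DMSO (217-fold dilution) for 16 h at 37C, 5% CO2. After the CCF4 read, CellTiter-Glo was added; ATP luminescence was read after 30 min at room temperature.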

For test [2], the target named is Cellular tumor antigen p53 (Homo sapiens) (UniProt P04637). Put plainly: TOX21_p53_BLA_p2_ratio: Tox21 HCT-116 p53 Agonism Beta-lactamase Assay, Ratio, Phase 2 (AID 2283592). In short, it runs like this:
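Plated HCT116 p53-bla cells (4000/well) received compound after 5 h, then 16 h at 37C/5% CO2. CCF4-AM added, 2 h RT. Ratio of 460 to 530 nm emission taken as the p53 reporter signal.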

The nature of test [3]: TOX21_p53_BLA_p3_viability: Viability Assessment in the Tox21 HCT-116 p53 Agonism Beta-lactamase Assay, Phase 3 (AID 2283593).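 Further: cells exposed to compound for 16 h before reading.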 In short, it runs like this: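 HCT-116 cells (4000/well) rested 5 h at 37C, then got DMSO compounds by pin tool (217-fold dilution) for 16 h at 37C, 5% CO2. After the bla read, CellTiter-Glo was added and luminescence read at 30 min, room temperature.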

For test [4], the target named is Cellular tumor antigen p53 (Homo sapiens) (UniProt P04637). The test can be described thus: TOX21_p53_BLA_p3_ratio: Tox21 HCT-116 p53 Agonism Beta-lactamase Assay, Ratio, Phase 3 (AID 2283596). In short, it runs like this:
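Cells were seeded at 4000/well, rested 5 h at 37C, then dosed with DMSO compound solutions (217-fold dilution) for 16 h. CCF4-AM substrate was loaded for 2 h at room temperature, and the 460/530 nm emission ratio was fitted for gain of signal versus DMSO.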

The nature of test [5]: TOX21_p53_BLA_p4_viability: Viability Assessment in the Tox21 HCT-116 p53 Agonism Beta-lactamase Assay, Phase 4 (AID 2283597).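 Further: hits lower the luminescence signal meaning cytotoxicity.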 In outline: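 Readout: ATP luminescence (CellTiter-Glo), measured 30 min after reagent addition at RT. The reagent followed a 2 h CCF4-AM incubation, and the cells had been exposed to compound for 16 h at 37C.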
In test [6] the target is Cellular tumor antigen p53 (Homo sapiens) (UniProt P04637). The test can be described thus: TOX21_p53_BLA_p5_ratio: Tox21 HCT-116 p53 Agonism Beta-lactamase Assay, Ratio, Phase 5 (AID 2283599). In short, it runs like this:
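HCT-116 cells carrying a p53-inducible beta-lactamase reporter were seeded at 4000 cells/well and dosed after 5 h with compound in DMSO (217-fold dilution). After 16 h at 37C, CCF4-AM substrate was added for 2 h, and the 460/530 nm emission ratio was scored as gain-of-signal versus DMSO.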

Test [7] is described as follows: TOX21_p53_BLA_p5_viability: Viability Assessment in the Tox21 HCT-116 p53 Agonism Beta-lactamase Assay, Phase 5 (AID 2283600). In short, it runs like this:
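Workflow: seed 4000 cells per well, wait 5 h, add compounds (DMSO, 217-fold dilution), incubate 16 h, load CCF4-AM 2 h, add CellTiter-Glo, read luminescence after 30 min.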

Test [8] addresses Cellular tumor antigen p53 (Homo sapiens) (UniProt P04637). Put plainly: TOX21_p53_BLA_p4_ratio: Tox21 HCT-116 p53 Agonism Beta-lactamase Assay, Ratio, Phase 4 (AID 2283601). In outline:
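HCT116 cells carrying an inducible beta-lactamase reporter were plated at 4000 cells/well, rested 5 h, then exposed to compounds in DMSO (217-fold dilution) for 16 h at 37C. CCF4-AM substrate was loaded 2 h at room temperature; 460/530 nm emission ratio scored gain-of-signal versus DMSO.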

One may read the AC50 as the midpoint of the concentration-response curve, whichever way the signal moves.

Each structure is given as a SMILES string. Results filed as inconclusive are left out. The source made the active and inactive calls. How the source made its calls: active means hit-call score of the fitted dose curve at least 0.9, where 1 is the maximum; inconclusive means response in the unintended direction; inactive means score below 0.9.

Cellular tumor antigen p53 (Homo sapiens), sequence (P04637 whole entry, looked up): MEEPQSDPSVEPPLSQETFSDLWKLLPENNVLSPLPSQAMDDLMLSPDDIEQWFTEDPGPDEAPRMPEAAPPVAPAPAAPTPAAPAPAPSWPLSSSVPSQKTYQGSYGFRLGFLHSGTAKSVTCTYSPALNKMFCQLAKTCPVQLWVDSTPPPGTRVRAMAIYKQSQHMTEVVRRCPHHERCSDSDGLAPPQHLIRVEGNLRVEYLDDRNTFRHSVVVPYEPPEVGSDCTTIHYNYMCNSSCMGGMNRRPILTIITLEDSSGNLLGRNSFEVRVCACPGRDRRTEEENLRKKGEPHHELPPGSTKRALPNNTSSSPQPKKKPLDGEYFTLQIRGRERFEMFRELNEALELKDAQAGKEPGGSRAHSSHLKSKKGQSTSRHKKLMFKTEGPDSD

As to `CC(=O)NCc1c(I)c(NC(C)=O)c(I)c(C(=O)O)c1I`, the outcome in test [1], in test [2], in test [3], in test [4], in test [5] and in test [6] was inactive. In addition, the outcome in test [7] and in test [8] was inactive.

Consider `COc1cc2c(cc1OC)C(=O)C(CC1CCN(Cc3ccccc3)CC1)C2` (stereo unspecified), for which the molecule was classed as inactive in test [1], in test [2], in test [3], in test [4], in test [5] and in test [6]. For the same molecule, the outcome in test [7] and in test [8] was inactive.

As to `C=C1/C(=C\C=C2/CCC[C@]3(C)[C@@H]([C@H](C)CCCC(C)(C)O)CC[C@@H]23)C[C@@H](O)C[C@@H]1O`, the AC50 in test [1] was 19.8 µM (active); in test [2], 37.8 µM (active); in test [3] it was 24.5 µM (active); in test [4], 25.4 µM (active); in test [5], 13 µM (active); in test [6], 27 µM (active). The AC50 is 21 µM (active) in test [7] and 26.1 µM (active) in test [8].

Regarding `CO[C@H]1C[C@H](O[C@@H]2/C(C)=C/C[C@@H]3C[C@@H](C[C@]4(CC[C@H](C)[C@@H](C5CCCCC5)O4)O3)OC(=O)[C@@H]3C=C(C)/C(=N/O)[C@H]4OC/C(=C\C=C\[C@@H]2C)[C@]43O)O[C@@H](C)[C@@H]1O`, the result in test [1], in test [2], in test [3], in test [4], in test [6] and in test [7] was inactive. In addition, the result in test [8] was inactive. Further, the half-maximal activity concentration (AC50) in test [5] was 40.7 µM (active).

In the case of `O=C(CCCN1CCC(O)(c2ccc(Br)cc2)CC1)c1ccc(F)cc1`, the call in test [1], in test [2], in test [3], in test [4], in test [5] and in test [6] was inactive. Also, the call in test [7] and in test [8] was inactive.

With `Cc1nc(NS(=O)(=O)c2ccc(N)cc2)nc(C)c1Br`, the call in test [1], in test [2], in test [3], in test [4], in test [5] and in test [6] was inactive. Besides, in test [7], the call was inactive.

For `COc1cc2c(N3CCN(C(=O)Nc4ccc(OC(C)C)cc4)CC3)ncnc2cc1OCCCN1CCCCC1`, the molecule was classed as inactive in test [1], in test [3], in test [5] and in test [7]. In addition, the half-maximal activity concentration (AC50) in test [2] is 35.5 µM (active); in test [4], 36.9 µM (active); in test [6] it was 34.7 µM (active); in test [8], 25.2 µM (active).

Consider `Cc1cccc(C)c1OCC(=O)N[C@@H](Cc1ccccc1)[C@@H](O)C[C@H](Cc1ccccc1)NC(=O)[C@H](C(C)C)N1CCCNC1=O`, for which the call in test [1], in test [2], in test [3], in test [4], in test [6] and in test [7] was inactive. In addition, the outcome in test [8] was inactive. For the same molecule, in test [5], the AC50 is 37.5 µM (active).

Turning to `Cc1ncc(C[n+]2csc(CCOP(=O)(O)O)c2C)c(N)n1`, the outcome in test [1], in test [2], in test [3], in test [4], in test [5] and in test [6] was inactive. Also, the molecule was called inactive in test [7] and in test [8].

On to `C[C@@H]1CN(CCCn2c3ccccc3c3ccccc32)C[C@H](C)N1`, for which the outcome in test [1], in test [2], in test [3], in test [4], in test [6] and in test [7] was inactive. Also, the outcome in test [8] was inactive. In addition, the AC50 in test [5] is 28.9 µM (active).

With `CCCCCCCCCCCCCCCC(=O)O[C@@H]1[C@@H](O)[C@@H](O)[C@@H]([C@H](NC(=O)[C@@H]2C[C@@H](CCC)CN2C)[C@H](C)Cl)O[C@@H]1SC`, the outcome in test [1], in test [2], in test [3], in test [4], in test [5] and in test [6] was inactive. The result in test [7] and in test [8] was inactive.

On to `O=S(=O)(O)c1ccc(O)cc1`, for which the molecule was classed as inactive in test [1], in test [2], in test [3], in test [4], in test [5] and in test [6]. The molecule was called inactive in test [7] and in test [8].

For the molecule `COc1cc2c(cc1OC)-c1cc(=Nc3c(C)cc(C)cc3C)n(C)c(=O)n1CC2`, the concentration at half-maximal activity (AC50) in test [1] was 39 µM (active); in test [2] it was 35.6 µM (active); in test [3], 33.4 µM (active); in test [4], 36.7 µM (active); in test [5], 36 µM (active); in test [6] it was 41.3 µM (active). In addition, the half-maximal activity concentration (AC50) in test [7] was 32.7 µM (active); in test [8], 36.6 µM (active).

As for `CCC(C)(C)c1ccc(CC(C)CN2C[C@@H](C)O[C@@H](C)C2)cc1` (stereo partly specified), the call in test [1], in test [2], in test [3], in test [4], in test [6] and in test [7] was inactive. In addition, in test [8], the result was inactive. In test [5], the AC50 was 32.7 µM (active).

With `Cc1onc(-c2c(F)cccc2Cl)c1C(=O)N[C@@H]1C(=O)N2[C@@H]1SC(C)(C)[C@@H]2C(=O)O`, the result in test [1], in test [2], in test [3], in test [4], in test [5] and in test [6] was inactive. In addition, the result in test [7] and in test [8] was inactive.

Regarding `CCN(CC)c1ccc(C(=C2C=CC(=[N+](CC)CC)C=C2)c2ccccc2)cc1`, the AC50 in test [1] was 1.81 µM (active); in test [2], 4.15 µM (active); in test [3], 2.75 µM (active); in test [4], 6.97 µM (active); in test [5] it was 1.94 µM (active); in test [6] it was 9.22 µM (active). The half-maximal activity concentration (AC50) in test [7] is 2.93 µM (active); in test [8], 11.1 µM (active).

Take `O=C(CC(=O)C(F)(F)F)c1ccccc1`: the result in test [1], in test [2], in test [4], in test [5], in test [6] and in test [7] was inactive. For the same molecule, in test [8], the result was inactive. In addition, in test [3], the AC50 was 76.4 µM (active).

Turning to `CC[C@H](C)COC(=O)/C=C/c1ccc(N=Cc2ccc(OC)cc2)cc1`, the AC50 in test [1] is 43.5 µM (active); in test [2], 87.2 µM (active); in test [5], 46 µM (active); in test [8] it was 84.4 µM (active). Further, the molecule was called inactive in test [3], in test [4], in test [6] and in test [7].

Take `O=C(O)c1cc(=O)[nH]c(=O)[nH]1`: the outcome in test [1], in test [2], in test [3], in test [4], in test [5] and in test [6] was inactive. Besides, the call in test [7] and in test [8] was inactive.
